Screening results as filed in PubChem.
A selection: hits, their analogues and other compounds. The true share with any hit is near 0.93%.
CIT2-GFP_yeast: modulators of CIT2-GFP expression in yeast, primary screen, S. cerevisiae, GFP fusion, multiplex flow cytometry, MLPCN library; S. cerevisiae CIT2-GFP strain, 3 h; 100 means same as DMSO wells; GFP response vs DMSO, % at 10 µM; 320,000 tested, 0.065% active;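 active means GFP response relative to DMSO above a set limit, near the screen mean plus 3 SD, cut at about 150% in these data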;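 further: ratio of well median GFP fluorescence to mean of DMSO wells on the plate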
RPL19A-GFP_yeast: RPL19A-GFP expression modulators in yeast, primary screen, cell-based, S. cerevisiae, multiplex flow cytometry, MLPCN; AID 2025, 2009; 330,000 tested, 0.3% active; percent response vs DMSO, % at 10 µM; S. cerevisiae RPL19A-GFP strain, 3 h; stronger effect = lower value;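 active means percent response vs DMSO below 50%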;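 further: median channel GFP fluorescence of the barcoded RPL19A-GFP strain; ratio of sample median GFP to plate DMSO average so 100% = DMSO; lower means less RPL19A-GFP as with rapamycin TOR inhibition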
MEP2_TOR_yeast: modulators of MEP2-GFP levels in yeast, primary screen, S. cerevisiae, multiplex flow cytometry, MLPCN library. S. cerevisiae MEP2-GFP strain, 3 h; 100% = DMSO control level. GFP response vs DMSO, % at 10 µM. 330,000 tested, 0.51% active. AID 2016, 2009;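 active means GFP response versus DMSO above a set limit, roughly screen mean plus 3 SD, cut at about 180% in these data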;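 further: median GFP fluorescence of the barcode-gated MEP2-GFP cells per well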
LAP4_TOR_yeast: modulators of LAP4-GFP expression in yeast, primary screen, S. cerevisiae, multiplex flow cytometry, MLPCN library; 3 h; median GFP as percent of DMSO wells; AID 2023, 2009; GFP response vs DMSO, % at 10 µM; 320,000 tested, 0.34% active;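 active means GFP response vs DMSO above a set limit, about the screen mean plus 3 SD, cut at about 150% in these data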
AGP1_TOR_yeast: modulators of AGP1-GFP expression in yeast TOR pathway, primary screen, cell-based, multiplex flow cytometry, S. cerevisiae, MLPCN library; GFP response vs DMSO, % at 10 µM; 3 h; GFP as percent of DMSO wells; 320,000 tested, 0.02% active;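 active means GFP response relative to DMSO above a set limit, near screen average plus 3 SD, cut at about 150% in these data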;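 further: median GFP channel fluorescence of the gated AGP1 strain per well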
LAP4_cherry2: LAP4-GFP expression modulators in yeast, confirmation, cell-based, second cherry pick, flow cytometry. GFP response vs DMSO, % at 10 µM. 590 tested, 20% active. S. cerevisiae LAP4-GFP strain, 3 h. AID 2621, 2010. shares compounds with LAP4_TOR_yeast;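 active means GFP signal as percent of the solvent control above about 150%, meaning raised reporter expression, limit read from the data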;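 further: ratio of well median GFP fluorescence to plate DMSO mean so 100% = DMSO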
MEP2_cherry2: modulators of MEP2-GFP levels in yeast, confirmation, S. cerevisiae, flow cytometry GFP, second cherry picks; shares compounds with LAP4_TOR_yeast; S. cerevisiae MEP2-GFP strain, 3 h; GFP response vs DMSO, % at 10 µM; 590 tested, 10% active; AID 2622, 2010;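 active means GFP signal above 150% of the solvent control wells, that is a rise of more than half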;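 further: median channel GFP fluorescence of all gated yeast cells per well; ratio of median GFP to plate DMSO average so 100% = DMSO level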
RPL19A-GFP_pick2: RPL19A-GFP modulators in TOR pathway yeast, confirmation, cell-based, S. cerevisiae, flow cytometry, second cherry pick. 590 tested, 3% active. AID 2623, 2010. GFP response vs DMSO, % at 10 µM. S. cerevisiae RPL19A-GFP strain, 3 h; stronger effect = lower value; 100% means same as DMSO wells. shares compounds with LAP4_TOR_yeast;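 active means under 65% GFP response relative to DMSO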;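 further: median GFP channel fluorescence per well over the all cells gate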
CIT2_GFP_CP2: modulators of CIT2-GFP expression in yeast, confirmation, flow cytometry, second cherry pick, single plex; shares compounds with LAP4_TOR_yeast; S. cerevisiae CIT2-GFP strain, 3 h; DMSO control wells read 100%; GFP response vs DMSO, % at 10 µM; 590 tested, 8% active; AID 2624, 2010;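 active means GFP response vs DMSO above about 150%, limit read from the data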;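 further: median green fluorescence per well over all gated yeast cells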
AGP1-GFP_pick2: AGP1-GFP expression modulators, hit retest, confirmation, cell-based, flow cytometry, S. cerevisiae, cherry pick set 2; shares compounds with LAP4_TOR_yeast; S. cerevisiae AGP1-GFP strain, 3 h; percent response vs DMSO, % at 10 µM; 590 tested, under 10 active;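 active means over 150 percent of DMSO response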;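 further: median GFP channel fluorescence over all cells without mother daughter split; sample median GFP divided by mean DMSO control so 100% equals DMSO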
Yeast_autofluor: compound autofluorescence in yeast s288c, dose response, artefact control for yeast TOR pathway GFP screen, s288c strain | shares compounds with LAP4_TOR_yeast | S. cerevisiae s288c, 520 nm autofluorescence, flow cytometry, 3 h; stronger effect = higher value; zero means same as solvent-only cells | fluorescence change (kMESF span) at 33 µM | 610 tested, under 10 active | AID 2757, 2010;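 active means fluorescence span over the dose series, or activity score, above about 33, limit read from the data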
* = called active by the depositor; . = no result given.

SMILES CIT2-GFP_yeast RPL19A-GFP_yeast MEP2_TOR_yeast LAP4_TOR_yeast AGP1_TOR_yeast LAP4_cherry2 MEP2_cherry2 RPL19A-GFP_pick2 CIT2_GFP_CP2 AGP1-GFP_pick2 Yeast_autofluor
O=C(c1ccc(Cl)cc1)N1CCN(c2cccc3[nH]ccc23)CC1 91 65 87 259* 98 . . . . . -0.2
CCC(=O)Nc1ccc2c(c1)OCCO2 105 96 95 91 103 . . . . . .
CCN(CC(=O)NC(C)(C)C)C(=O)COc1c(Cl)cc(Cl)c2ccc(C)nc12 81 87 97 227* 86 . . . . . 1
Cc1cc2ccccn2c1C(=O)c1cccc([N+](=O)[O-])c1 103 104 111 106 111 . . . . . .
Cc1ccc(C(=O)N/N=C/c2cccc(OC(=O)/C=C/c3ccco3)c2)cn1 104 97 105 101 100 . . . . . .
